G9a block – qHTS Assay for Inhibitors of Histone Lysine Methyltransferase G9a. Histone-lysine N-methyltransferase EHMT2 (Homo sapiens), Q96KQ7. AID 504332, 2011. Potency, µM (top dose mostly 102 µM), without a hit: at the highest dose activity, negative = inhibition, usual class: inhibitors. 8.8% of 350,000 active. G9a H3K9 monomethylation, AlphaScreen, 2 h; further: on the % scale 0 is the no-effect control and ±100 the full control effect; nearly all actives have a fitted effect of over 75% in size
Target sequence (Q96KQ7 913-1193 limits assumed): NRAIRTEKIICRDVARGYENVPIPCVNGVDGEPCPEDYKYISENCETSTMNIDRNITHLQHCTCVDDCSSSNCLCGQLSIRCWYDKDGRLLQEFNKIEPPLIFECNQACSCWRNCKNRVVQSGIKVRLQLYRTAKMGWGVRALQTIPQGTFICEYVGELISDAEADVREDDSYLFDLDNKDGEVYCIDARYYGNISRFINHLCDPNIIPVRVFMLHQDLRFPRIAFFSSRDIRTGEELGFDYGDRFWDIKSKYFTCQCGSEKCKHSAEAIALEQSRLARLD
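AlphaScreen detection with an anti-monomethyl H3K9 antibody quantified product after a 2 h room-temperature reaction containing 500 nM biotinylated H3K9 peptide, 20 µM SAM and 20 nM enzyme, which had been preincubated 15 min with compound.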
BAZ2B inh – qHTS Assay for Inhibitors of BAZ2B | 4.4% of 360,000 active | AID 504333, 2011 | Bromodomain adjacent to zinc finger domain protein 2B (Homo sapiens), Q9UIF8 | Potency, µM (series often up to 114 µM), for inactives: at the highest dose activity change, negative = inhibition, actives largely listed as inhibitors | AlphaScreen BAZ2B-H3K14Ac peptide displacement; further: on the % scale 0 is the no-effect control and ±100 the full control effect; nearly all actives have a fitted effect of over 60% in size
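Protein-peptide AlphaScreen: BAZ2B 50 nM, b-H3K14Ac 50 nM, 1x PBS pH 7.4 + 0.01% Tween-20. Preincubation 30 min RT; cpd 30 min RT (top 110 uM); beads 20 min RT, light-protected.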
HP1b binding inh – HTS for Inhibitors of HP1-beta Chromodomain Interactions with Methylated Histone Tails | Chromobox protein homolog 1 (Homo sapiens), P83916 | AlphaScreen HP1-beta / biotin-H3K9me3 peptide binding | Potency, µM (highest dose often 114 µM), without a hit: top-dose activity change, negative = inhibition, hits mostly inhibitors | 0.56% of 390,000 active | AID 540317, 2011; further: nearly all actives have a fitted effect of over 70% in size
Target sequence (P83916 whole entry, looked up): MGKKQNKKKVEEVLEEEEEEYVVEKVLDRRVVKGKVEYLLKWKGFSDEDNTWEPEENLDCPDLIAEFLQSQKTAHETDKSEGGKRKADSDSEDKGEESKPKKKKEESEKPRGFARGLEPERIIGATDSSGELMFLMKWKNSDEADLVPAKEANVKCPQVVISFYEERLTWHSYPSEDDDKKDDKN
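Compound inhibition of the preformed complex between 50 nM HP1-beta and 50 nM biotinylated H3K9me3 peptide was read by AlphaScreen. Buffer was PBS pH 7.4 with 0.01% Tween-20. Incubations ran 30 min at room temperature, with 10 ug/mL donor/acceptor beads.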
JMJD2A Tudor inh – qHTS Assay for Inhibitors of JMJD2A-Tudor Domain. AID 504339, 2011. Lysine-specific demethylase 4A (Homo sapiens), O75164. AlphaScreen JMJD2A-Tudor / H3K4me3 peptide binding. 4.4% of 390,000 active. Potency, µM (top dose mostly 114 µM), for inactives: at the top dose activity change, negative = inhibition, usual class: inhibitors; further: on the % scale 0 is the no-effect control and ±100 the full control effect; nearly all actives have a fitted effect of over 50% in size
L3MBTL1 inh – qHTS Assay for the Inhibitors of L3MBTL1; 0.66% of 230,000 active; Lethal(3)malignant brain tumor-like protein 1 (Homo sapiens), Q9Y468; AlphaScreen L3MBTL1–H3K9me1 peptide binding; Potency, µM (doses to about 57.1 µM), inactives show at the top dose activity, negative = inhibition, actives largely listed as inhibitors; further: on the % scale 0 is the no-effect control and ±100 the full control effect; nearly all actives have a fitted effect of over 60% in size
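L3MBTL1 (50 nM) pre-complexed 30 min with biotinylated H3(1-15)K9me1 peptide (75 nM), then compounds added for 30 min at room temperature; AlphaScreen streptavidin donor/nickel chelate acceptor beads (10 ug/mL final) read after 30 min dark incubation.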
Sfp PPTase inh – qHTS Assay for Inhibitors of Bacillus subtilis Sfp phosphopantetheinyl transferase (PPTase) | Potency, µM, for inactives: largest response in the series, negative = inhibition, usual class: inhibitors | Biochemical Sfp PPTase activity, qHTS | 3.5% of 310,000 active | 4'-phosphopantetheinyl transferase ffp (Bacillus subtilis), Q9F4F7;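 further: the enzyme is Sfp with the accession as filed and its product quenches rhodamine fluorescence; 0% = enzyme reaction without inhibitor and -100% = no enzyme wells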
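Fluorescence-quenching assay with 15 nM Sfp, 5 uM rhodamine-CoA and 12.5 uM BHQ-2-labelled ybbR peptide in pH 7.6 Hepes/MgCl2 buffer. Enzyme was pre-incubated with compound for 15 min at room temperature. Rate was taken from the 30-min fluorescence change (525/598 nm).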
The depositor's hits bear a star; [ ] = another dose, or the depositor's remark. In the library only some 12% were active in any assay of this set; here they are far more common. The call rests on the fitted dose curve; in most records, active means well fitted curve in the direction sought with a large enough effect; inconclusive means small, poorly fitted or top-dose-only effect, or another doubt; inactive means no such curve, though single readings can be large; an effect the other way counts as inactive or inconclusive. Potency means the concentration at half of the fitted maximal effect.

For Cc1ccc(CNC(=O)CCCN2C(=O)COc3ccc(C)cc32)cc1 the results were G9a block 4%[59 µM], BAZ2B inh 3%, HP1b binding inh 42% and JMJD2A Tudor inh -12%.
Screening Cc1cc2ccccc2nc1SCC(=O)NC1CCCC1 returned G9a block 2%, BAZ2B inh 4%, HP1b binding inh -1%, JMJD2A Tudor inh 14µM*, L3MBTL1 inh -3% and Sfp PPTase inh 13%.
`CC(C)c1ccc(C2C3=C(CC(c4ccco4)CC3=O)Nc3nc(C(F)(F)F)nn32)cc1` (stereo not given) gave HP1b binding inh 19% and JMJD2A Tudor inh -15%.
For O=C(C=C1CCN(c2ncc(C(F)(F)F)cc2Cl)CC1)NNC(=O)Nc1ccccc1 the results were G9a block 11µM*, BAZ2B inh 3%, HP1b binding inh 19%, JMJD2A Tudor inh -12%, L3MBTL1 inh 2% and Sfp PPTase inh 7%.
Screening CCOc1cc(/C=C2\N=C(SC(C)C(N)=O)N(c3ccc(OC(F)F)cc3)C2=O)ccc1O (stereo not given) returned G9a block inconclusive, BAZ2B inh -34%, HP1b binding inh -3%, JMJD2A Tudor inh inconclusive and Sfp PPTase inh 45µM*.
Screening COc1cccc(CNc2ccc3c(c2)CCC3)c1 returned G9a block 14µM*, BAZ2B inh inconclusive, HP1b binding inh -14%, JMJD2A Tudor inh inconclusive and Sfp PPTase inh -26%.
`O=[N+]([O-])c1ccc(Sc2cccc[n+]2[O-])c2nonc12` gave G9a block 0.5µM*, BAZ2B inh 56µM*, HP1b binding inh 7.9µM*, JMJD2A Tudor inh 20µM*, L3MBTL1 inh inconclusive and Sfp PPTase inh 1.3µM*.
For O=C(Nc1ccc(N2CCCCC2)cc1)c1cncc(Br)c1 the results were G9a block 79µM*, BAZ2B inh inconclusive, HP1b binding inh 5%, JMJD2A Tudor inh -23%, L3MBTL1 inh -8% and Sfp PPTase inh 5%.
CN(C)CCCN1C(=O)C(=O)/C(=C(/O)c2ccc3c(c2)OCCO3)C1c1ccco1 (stereo not given) was read as G9a block -1%, BAZ2B inh 2%, L3MBTL1 inh 2% and Sfp PPTase inh 8%.
For CCOC(=O)Cn1c(S(=O)(=O)Cc2ccccc2)nc2ccccc21 the results were G9a block 40µM*, BAZ2B inh -1%, HP1b binding inh 27%, JMJD2A Tudor inh -8%, L3MBTL1 inh 12% and Sfp PPTase inh 18%.
Screening Cc1ccc2c(c1)c1c3n2CCN(C(=O)Cn2c(-c4ccccc4)noc2=O)C3CCC1 (stereo not given) returned G9a block -11%, BAZ2B inh 7%, HP1b binding inh -4%, JMJD2A Tudor inh -35%, L3MBTL1 inh 8% and Sfp PPTase inh inconclusive.
C(=N\N1CCN(C2c3ccccc3-c3ccccc32)CC1)/c1ccccn1 was read as G9a block 48%[0.501 µM], BAZ2B inh 20µM*, HP1b binding inh inconclusive, JMJD2A Tudor inh 18µM*, L3MBTL1 inh -2% and Sfp PPTase inh -22%.
Cc1cc(C)cc(C(=O)NC(=S)Nc2ccc3c(c2)OCCO3)c1 was read as G9a block 25µM*, BAZ2B inh inconclusive, HP1b binding inh inconclusive, JMJD2A Tudor inh inconclusive, L3MBTL1 inh -11% and Sfp PPTase inh 9%.
For CSc1ccccc1NC(=O)CN(C)Cc1ccc(Br)cc1 the results were G9a block 135%, BAZ2B inh 79%, HP1b binding inh 120%, JMJD2A Tudor inh 78%, L3MBTL1 inh 39% and Sfp PPTase inh -12%.
Screening NC(=O)C[C@@H]1NC(=O)[C@H](CCC(=O)O)NC(=O)c2cc([N+](=O)[O-])cc(I)c2OCC[C@@H](C(N)=O)NC1=O returned G9a block 28µM*, BAZ2B inh -35%, HP1b binding inh 6%, JMJD2A Tudor inh -26%, L3MBTL1 inh -9% and Sfp PPTase inh -12%.
Cc1ccc(S(=O)(=O)Nc2nc(-c3ccc(F)cc3)cs2)cc1 was read as G9a block 50µM*, BAZ2B inh inconclusive, HP1b binding inh -15%, JMJD2A Tudor inh -34%, L3MBTL1 inh -13% and Sfp PPTase inh -2%.
`Cc1ccc(NC(=O)CNCC2CCCCC2)cc1S(=O)(=O)N(C)C` gave G9a block inconclusive, BAZ2B inh inconclusive, HP1b binding inh -18%, JMJD2A Tudor inh 22µM*, L3MBTL1 inh -1% and Sfp PPTase inh -29%.
`CN(C)S(=O)(=O)c1ccc(Cl)c(C(=O)Nc2ccccc2[N+](=O)[O-])c1` gave G9a block 3%[59 µM], BAZ2B inh -10%, HP1b binding inh -10%, JMJD2A Tudor inh -35%, L3MBTL1 inh 0% and Sfp PPTase inh 5%.
For CN1CCN(C(=O)CCN2C(=O)/C(=C\c3ccc(Cl)cc3)SC2=S)CC1 the results were G9a block -11%, BAZ2B inh -34%, HP1b binding inh 11%, JMJD2A Tudor inh -28% and Sfp PPTase inh -4%.
Screening Cc1ccc2cc(CN(Cc3ccco3)C(=O)c3cccs3)c(=O)[nH]c2c1 returned G9a block 13%[12.7 µM], BAZ2B inh -35%, HP1b binding inh 7%, JMJD2A Tudor inh -20%, L3MBTL1 inh -8%[11.4 µM] and Sfp PPTase inh 25µM*.
C(=N\N1CCN(C2c3ccccc3-c3ccccc32)CC1)/c1cccnc1 was read as G9a block 40%[0.501 µM], BAZ2B inh 40µM*, HP1b binding inh inconclusive, JMJD2A Tudor inh 56µM*, L3MBTL1 inh -8% and Sfp PPTase inh inconclusive.
`Cc1ccc(S(=O)(=O)Nc2ccc(O)c3cccnc23)cc1` gave G9a block inconclusive, BAZ2B inh -23%, HP1b binding inh -7%, JMJD2A Tudor inh inconclusive and Sfp PPTase inh 11%.
Screening COc1ccc(CN2CCN(C(=O)c3cccs3)CC2)cc1 returned G9a block 10µM*, BAZ2B inh 56µM*, HP1b binding inh inconclusive, JMJD2A Tudor inh 1.3µM*, L3MBTL1 inh 3% and Sfp PPTase inh -24%.
`COc1ccc(-c2c(O)c3cc(O)cc(O)c3oc2=O)cc1` gave Sfp PPTase inh 13%.
NC(=O)C1CCN(c2nc(-c3cccnc3)cs2)CC1 was read as G9a block -4%[12.7 µM], BAZ2B inh -3%, HP1b binding inh 38%, JMJD2A Tudor inh 79µM* and L3MBTL1 inh 3%.
Screening C[C@H](NC(=O)c1nc[nH]c1C(=O)NCCCCCNC(=O)OC(C)(C)C)C(=O)OCc1ccccc1 returned G9a block 7%[12.7 µM], BAZ2B inh -5%, HP1b binding inh 58%, JMJD2A Tudor inh -22%, L3MBTL1 inh inconclusive and Sfp PPTase inh 8%.

Assay outcomes (PubChem BioAssay)
